Measurements taken from PubChem BioAssay (EPA / NIEHS).
Activity calls are given as the source filed them. Rule for the calls: active = hit-call score of the fitted dose curve at least 0.9, where 1 is the maximum; inactive = score below 0.9.

Assays:
[1] = read-out: Vascular cell adhesion molecule 1 (VCAM1), VCAM1 (gene 7412); test: BSK_4H_VCAM1: BioMAP Diversity Plus: 4H Assay for Vascular cell adhesion molecule 1 (VCAM1) Biomarker Activity (AID 2283033); details: primary human endothelial cells (HUVEC); actives raise or lower the signal;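 for outcome: cell-surface VCAM-1 protein measured by ELISA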
In short: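 HUVEC, 24 h post-dose; VCAM-1 by ELISA. Bidirectional curve fit vs DMSO baseline. Parallel SRB total-protein stain (0.1% SRB after 10% TCA fixation, 560 nm) for cytotoxicity.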

[2] = read-out: Interferon-gamma inducible Protein 10 (IP10), CXCL10 (gene 3627); test: BSK_BE3C_IP10: BioMAP Diversity Plus: BE3C Assay for Interferon-gamma inducible Protein 10 (IP10) Biomarker Activity (AID 2283034); details: primary human bronchial epithelial cells; actives raise or lower the signal
In short: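 ELISA readout of IP-10 in BE3C system: primary human bronchial epithelial cells, 24 h post-dosing; bidirectional curve fit vs DMSO baseline.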

[3] = read-out: Monokine induced gamma interferon (MIG), CXCL9 (gene 4283); test: BSK_BE3C_MIG: BioMAP Diversity Plus: BE3C Assay for Monokine induced gamma interferon (MIG) Biomarker Activity (AID 2283035); details: primary human bronchial epithelial cells; actives raise or lower the signal;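 note: MIG protein measured by ELISA in BE3C cultures after 24 h of dosing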
In short: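 Dose cells (human primary bronchial epithelial), incubate 24 h, quantify MIG by ELISA, then fit concentration–response in both directions relative to DMSO control.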

[4] = read-out: Transforming growth factor beta 1 (TGFb1), TGFB1 (gene 7040); test: BSK_BE3C_TGFb1: BioMAP Diversity Plus: BE3C Assay for Transforming growth factor beta 1 (TGFb1) Biomarker Activity (AID 2283036;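 note: TGF-b1 protein level measured by ELISA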); details: primary human bronchial epithelial cells; actives raise or lower the signal
In short: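 Read-out: ELISA for TGF-b1 in primary human bronchial epithelial cultures, 24 h post-dose. Bidirectional curve fitting vs DMSO control; gain or loss of signal both scored.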

[5] = read-out: Plasminogen activator inhibitor-1 (PAI1), SERPINE1 (gene 5054); test: BSK_BE3C_PAI1: BioMAP Diversity Plus: BE3C Assay for Plasminogen activator inhibitor-1 (PAI1) Biomarker Activity (AID 2283037); details: primary human bronchial epithelial cells; actives raise or lower the signal
In short: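 ELISA read-out of PAI-1 from human bronchial epithelial primary cells, 24 h post-dosing; bidirectional curve fit vs DMSO baseline, gain or loss of signal scored.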

[6] = read-out: urokinase plasminogen activator (uPA), PLAU (gene 5328); test: BSK_BE3C_uPA: BioMAP Diversity Plus: BE3C Assay for urokinase plasminogen activator (uPA) Biomarker Activity (AID 2283038); details: primary human bronchial epithelial cells; actives raise or lower the signal;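 for outcome: uPA protein level quantified by ELISA in cell cultures; uPA read one day after compound addition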
In short: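 Measured by ELISA: uPA from human primary bronchial epithelial cells 24 h after chemical treatment. Values derive from bidirectional curve fitting with DMSO serving as negative control. Total protein by SRB staining in parallel wells flagged overt cytotoxicity.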

[7] = read-out: Urokinase-type plasminogen activator receptor (uPAR), PLAUR (gene 5329); test: BSK_BE3C_uPAR: BioMAP Diversity Plus: BE3C Assay for Urokinase-type plasminogen activator receptor (uPAR) Biomarker Activity (AID 2283039); details: primary human bronchial epithelial cells; actives raise or lower the signal;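 note: uPAR protein level measured by ELISA on the cells; cells exposed to compound for one day before measurement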
In short: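 ELISA readout of uPAR on human lung primary bronchial epithelial cells, 24 h post-dosing. Bidirectional curve fit relative to DMSO vehicle baseline; gain or loss of signal both scored.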

[8] = read-out: Interleukin-6 (IL6), IL6 (gene 3569); test: BSK_CASM3C_IL6: BioMAP Diversity Plus: CASM3C Assay for Interleukin-6 (IL6) Biomarker Activity for (AID 2283040); details: primary human coronary artery smooth muscle cells; actives raise or lower the signal
[9] = read-out: Tissue plasminogen activator (tPA), PLAT (gene 5327); test: BSK_BE3C_tPA: BioMAP Diversity Plus: BE3C Assay for Tissue plasminogen activator (tPA) Biomarker Activity (AID 2283041); details: primary human bronchial epithelial cells; actives raise or lower the signal;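 for outcome: tPA level quantified by ELISA one day after compound addition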
In short: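 ELISA read-out of tPA on human primary bronchial epithelial cells, 24 h post-dosing; bidirectional fit vs DMSO negative control/baseline.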

[10] = read-out: Interleukin-8 (IL8), CXCL8 (gene 3576); test: BSK_CASM3C_IL8: BioMAP Diversity Plus: CASM3C Assay for Interleukin-8 (IL8) Biomarker Activity (AID 2283042); details: primary human coronary artery smooth muscle cells; actives raise or lower the signal;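 note: IL-8 protein level quantified by ELISA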

Row | SMILES | outcome [1] | outcome [2] | outcome [3] | outcome [4] | outcome [5] | outcome [6] | outcome [7] | outcome [8] | outcome [9] | outcome [10] | AC50 [1] | AC50 [2] | AC50 [5] | AC50 [6] | AC50 [9] | AC50 [8] | AC50 [10]
1 | CCCCN1C(=O)[C@@H]([C@H](O)C2CCCCC2)NC(=O)C12CCN(Cc1ccc(Oc3ccc(C(=O)O)cc3)cc1)CC2 | inactive | inactive | inactive | inactive | inactive | inactive | inactive | inactive | inactive | inactive | – | – | – | – | – | – | –
2 | Cn1c(=O)c2[nH]cnc2n(C)c1=O | inactive | inactive | inactive | inactive | inactive | inactive | inactive | inactive | inactive | inactive | – | – | – | – | – | – | –
3 | O=C(NO)C1(NS(=O)(=O)c2ccc(Oc3ccc(F)cc3)cc2)CCOCC1 | inactive | inactive | inactive | inactive | inactive | inactive | inactive | inactive | inactive | inactive | – | – | – | – | – | – | –
4 | c1ccc(C(O[C@@H]2CCCN(CCc3ccc4c(c3)OCO4)C2)c2ccccc2)cc1 | – | inactive | inactive | inactive | inactive | inactive | inactive | inactive | inactive | inactive | 26.9 µM (active) | – | – | – | – | – | –
5 | COc1cc(C(C)C)c2c(c1)S(=O)(=O)N(COc1cc(=O)n3cccc(OCCN4CCCCC4)c3n1)C2=O | – | – | inactive | inactive | – | – | inactive | inactive | – | inactive | 5 µM (active) | 7.41 µM (active) | 8.4 µM (active) | 8.13 µM (active) | 3 µM (active) | – | –
6 | Cn1cc[nH]c1=S | inactive | inactive | inactive | inactive | inactive | inactive | inactive | inactive | inactive | inactive | – | – | – | – | – | – | –
7 | COc1cc2c(c(OC)c1OC)-c1ccc(OC)c(=O)cc1[C@@H](NC(C)=O)CC2 | inactive | inactive | inactive | inactive | – | inactive | inactive | – | inactive | inactive | – | – | 0.148 µM (active) | – | – | 0.148 µM (active) | –
8 | O=C(O)[C@H](O)[C@@H](O)C(=O)O | inactive | inactive | inactive | inactive | inactive | inactive | inactive | inactive | inactive | inactive | – | – | – | – | – | – | –
9 | NC(N)=O | inactive | inactive | inactive | inactive | inactive | inactive | inactive | inactive | – | inactive | – | – | – | – | – | – | –
10 | O=C(O)c1cccc(C[C@@H]2COc3ccc(OCc4nc5cc(F)ccc5s4)cc3[C@@H]2O)c1 | inactive | inactive | inactive | inactive | inactive | inactive | inactive | inactive | – | inactive | – | – | – | – | – | – | –
11 | CC(C)C(=O)Nc1ccc([N+](=O)[O-])c(C(F)(F)F)c1 | inactive | inactive | inactive | inactive | inactive | inactive | inactive | inactive | inactive | inactive | – | – | – | – | – | – | –
12 | OCc1ccccc1 | inactive | inactive | inactive | inactive | inactive | inactive | inactive | inactive | – | inactive | – | – | – | – | – | – | –
13 | CCCCCCCC1CCC(=O)O1 (stereo not drawn) | inactive | inactive | inactive | inactive | inactive | inactive | inactive | inactive | – | inactive | – | – | – | – | – | – | –
14 | CC(C)CC(C)O (stereo not drawn) | inactive | inactive | inactive | inactive | inactive | inactive | inactive | inactive | inactive | inactive | – | – | – | – | – | – | –
15 | Cc1nc(-c2ccccn2)ncc1C(=O)Nn1cc(C)c2cc(F)ccc21 | inactive | inactive | inactive | inactive | inactive | inactive | inactive | inactive | – | inactive | – | – | – | – | – | – | –
16 | CCCCCCCCN(C)C | inactive | inactive | inactive | inactive | inactive | inactive | inactive | inactive | – | inactive | – | – | – | – | – | – | –
17 | O=C(O)c1ccc2c(c1)nc(C(=O)NC1CCN(C3CC3)CC1)n2Cc1cc(-c2ccc(Cl)s2)on1 | inactive | inactive | inactive | inactive | inactive | inactive | inactive | inactive | inactive | inactive | – | – | – | – | – | – | –
18 | CC(C)c1nnc2ccc(-c3ocnc3-c3cc(F)ccc3F)cn12 | inactive | inactive | inactive | inactive | inactive | inactive | inactive | – | inactive | – | – | – | – | – | – | 0.552 µM (active) | 0.628 µM (active)
19 | Cc1ccc(S(=O)(=O)NC(=O)NN2CCCCCC2)cc1 | inactive | inactive | inactive | inactive | inactive | inactive | inactive | inactive | inactive | inactive | – | – | – | – | – | – | –
20 | CC(C)CCCCCCOC(=O)C1CCCCC1C(=O)OCCCCCCC(C)C (stereo not drawn) | inactive | inactive | inactive | inactive | inactive | inactive | inactive | inactive | – | inactive | – | – | – | – | – | – | –
